# Screens as filed in PubChem.
# Hits are enriched below; roughly 10% of the tested compounds scored in any of these assays.
# GLA inh pH 4.5: alpha-galactosidase A (human) inhibition, pH 4.5; P06280; purified enzyme, 4-MU-alpha-Gal fluorescence, pH 4.5; activity change, negative = inhibition, % at 105 µM; 230,000 tested, under 10 active;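 note: 0% = full activity with enzyme and -100% = basal without enzyme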
# Target sequence (P06280 whole entry, looked up): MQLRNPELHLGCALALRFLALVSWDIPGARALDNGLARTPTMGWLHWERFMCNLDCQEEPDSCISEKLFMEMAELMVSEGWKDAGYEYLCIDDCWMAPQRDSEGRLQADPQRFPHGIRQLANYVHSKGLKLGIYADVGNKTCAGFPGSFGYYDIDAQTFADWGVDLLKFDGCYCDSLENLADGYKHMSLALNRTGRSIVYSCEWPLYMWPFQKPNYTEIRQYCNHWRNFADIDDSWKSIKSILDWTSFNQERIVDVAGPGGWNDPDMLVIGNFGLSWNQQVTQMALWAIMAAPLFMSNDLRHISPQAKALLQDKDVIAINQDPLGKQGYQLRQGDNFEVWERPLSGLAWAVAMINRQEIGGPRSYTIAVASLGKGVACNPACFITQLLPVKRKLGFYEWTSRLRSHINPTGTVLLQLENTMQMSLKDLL
# PNC inhibitor: perinucleolar compartment assembly inhibition. PC3M PTB-GFP, PNC prevalence imaging, 16 h; hits give low values. activity change (PNC), negative = inhibition, % at 10 µM. 140,000 tested, 3.1% active;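 active = readout at or below -70, meaning at least 70% loss of cells showing the perinucleolar compartment, a nuclear body marking cancer cells; inconclusive = readout between -30 and a set limit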;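 note: plate controls were DMSO wells for no effect and camptothecin positive control wells for full effect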
#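 Read-out is percentage of cells bearing a perinucleolar compartment, from automated 20x imaging of fixed, Hoechst-stained PC3M PTB-GFP cells. Cells were seeded 4 h, then exposed 16 h to compound (23 nl of library stock) in duplicate plates.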
# ALOX12 inhib: blocks human 12-lipoxygenase activity. P18054. purified 12-hLO, xylenol orange hydroperoxide absorbance. Potency, µM (series often up to 57.1 µM), inactives show at the highest dose activity change, negative = inhibition, hits mostly inhibitors. 150,000 tested, 0.12% active. AID 1452; note: potency is the fitted concentration of half-maximal effect; nearly all actives have a fitted effect of over 55% in size
#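 150 nM 12hLO, 25 mM Hepes pH 7.0 + 0.01% Triton X-100; cpd preinc 15 min RT; 40 uM arachidonic acid, 30 min RT; Fe-XO 30 min; A573/A405 ratio as read-out.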
# ALDH1A1 block: ALDH1A1 (human) enzyme inhibition. P00352. Purified ALDH1A1, NADH fluorescence, propionaldehyde substrate. Potency, µM (doses to about 75.3 µM), inactives show at the top dose activity, negative = inhibition, hits mostly inhibitors. 220,000 tested, 7.3% active. AID 1030; active = well fitted inhibition curve with a large enough effect, not every such curve was filed as active; inconclusive = small, poorly fitted or top-dose-only effect, or another doubt; inactive = no such curve, though single readings can be large or run the other way;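 note: potency is the fitted concentration of half-maximal effect; plate controls were no enzyme wells and a reference inhibitor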
# HPGD inh: inhibitors of human 15-hydroxyprostaglandin dehydrogenase (HPGD); 150,000 tested, 4.3% active; Potency, µM, for the others: at the highest dose activity change, negative = inhibition, actives largely listed as inhibitors; P15428; AID 894; purified HPGD, NADH fluorescence kinetic, PGE2 substrate; active = well fitted inhibition curve with a large enough effect, not every such curve was filed as active; inconclusive = small, poorly fitted or top-dose-only effect, or another doubt; inactive = no such curve, though single readings can be large or run the other way; note: potency is the fitted concentration of half-maximal effect
#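 20 nM HPGD preincubated 15 min at room temperature with compound in 50 mM Tris-HCl pH 8, 0.01% Tween 20. Started with 1 mM NAD+ and 30 uM prostaglandin E2; NADH fluorescence (360/450 nm) read 5 times over 30-s intervals, last minus first.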
# GLA spleen mod: alpha-galactosidase A (human) modulation; P06280; human spleen homogenate, 4MU-alpha-Gal fluorescence, 40 min; Potency, µM (highest dose often 80 µM), for inactives: at the highest dose activity change, negative = inhibition, actives largely listed as inhibitors; 240,000 tested, 0.008% active;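 note: potency is the fitted concentration of half-maximal effect; 0% = enzyme with vehicle and -100% = no enzyme basal signal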
#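 Human spleen homogenate (1 ug) was the enzyme source, with 4-methylumbelliferyl-alpha-D-galactopyranoside (1 mM final) in pH 5.0 citrate buffer with 0.01% Tween-20. Compounds were titrated; after 40 min at 37C, NaOH/glycine stop, 4-MU fluorescence read; AC50 from Hill fits.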
# * = called active by the depositor; ? = inconclusive; nt = no result shown; ! = repeats disagree; [ ] = dose if it differs, or a comment. Unless noted, calls come from the whole dose curve; as a rule, active = well fitted curve in the direction sought with a large enough effect; inconclusive = small, poorly fitted or top-dose-only effect, or another doubt; inactive = no such curve, though single readings can be large; an effect the other way counts as inactive or inconclusive. Unless noted, % is set by controls: 0 for no effect and ±100 for the full control effect.
SMILES,GLA inh pH 4.5,PNC inhibitor,ALOX12 inhib,ALDH1A1 block,HPGD inh,GLA spleen mod
COc1ccccc1CCNC1CCC(C(C)(C)C)CC1 (configuration not stated),7,-112*,?,?,nt,-5%
C[C@H](CC(C#N)(c1ccccc1)c1ccccc1)N1CCCCC1,nt,nt,1%[11.4 µM],11%[13.5 µM],-2%,nt
CN(C)c1ncc(/C=C2/C(=O)NC(=S)N(C3CCCCC3)C2=O)cn1,9,nt,nt,?,nt,7%
CC1(C)CC(=O)C(C=NCCN2CCN(C(=O)Cc3ccc(F)cc3)CC2)=C(O)C1,4,23,-11%,18µM*,-15%,-10%
CN(N=O)c1cc(O)ccc1O,-6,nt,-2%,20µM*,14µM*,-1%
COC(=O)CC1=C(C(=O)OC)C2(C(=O)Nc3c(C)cccc32)C(C#N)=C(N)O1 (configuration not stated),10,20,14%,10µM*,-13%,7%
N#CC1(O)CCCCC1,nt,nt,1%,28µM*,-5%,5%
Cc1nn(Cc2ccccc2)c(C)c1C(=O)OCC(=O)Nc1ccccc1SCC#N,-3,19,-6%,25µM*,-5%,7%
CN1C(=O)C(Cc2ccsc2)C(=O)N(C)C1=O,-3,1,1%,13µM*,-15%,-6%
CC(C)(C)NC[C@H](O)c1ccccc1Cl,nt,nt,-1%,nt,nt,nt
CC(C)(C)N1C(=O)NC(=O)/C(=C\c2ccc3c(c2)CCN3CCCCl)C1=O,-2,nt,nt,nt,nt,-12%
Cc1cc(/C=C2\C(=O)NC(=O)N(c3ccc(Cl)cc3)C2=O)c(C)n1-c1sc2c(c1C#N)CCCC2,4,51,-9%,0.25µM*,10µM*,-15%
c1ccc(CN2CCC3(CCc4ccccc43)CC2)cc1,-5,nt,-1%,11%,0%,1%
CCCCC/C=C\C/C=C\C/C=C\C/C=C\CCCC(=O)Nc1ccc(O)cc1,-8,nt,-20%,?,35µM*,-4%
O=C1CC(c2ccccc2)CC(O)=C1C=NCCN1CCN(C(=O)Cc2ccccc2)CC1 (configuration not stated),-5,36,-2%,-7%,-7%,-3%
O=C(O)Cc1ccccc1,-10,nt,1%[0.00818 µM],-5%,-1%,-3%
CC1=CC[C@@H]2[C@@H](C1)c1c(O)cc(CC#CCCCNS(C)(=O)=O)cc1OC2(C)C,?,nt,-19%,-8%,-16%,-1%
CN1C(=O)C(Cc2ccc3c(c2)OCO3)C(=O)N(C)C1=O,-2,-12,-12%,24µM*,-15%,3%
CCn1c(C)cc(/C=C2\C(=O)NC(=O)N(c3ccccc3C)C2=O)c1C,6,nt,nt,-13%,nt,4%
CCCCC/C=C\C/C=C\C/C=C\C/C=C\CCCC(=O)N(Cc1ccc(O)c(Cl)c1)Cc1ccc(O)c(Cl)c1,-4,nt,-5%[0.00818 µM],3.5µM*,-3%,16%
CCCCC/C=C\C/C=C\C/C=C\C/C=C\CCCC(N)=O,-2,nt,-1%,-4%,-9%,6%
CCCCNC(=O)Oc1cc(CCl)on1,0,nt,nt,13µM*,nt,-6%
CN1C[C@H](C(=O)N[C@@]2(C)O[C@@]3(O)[C@H]4CCCN4C(=O)[C@@H](Cc4ccccc4)N3C2=O)C=C2c3cccc4[nH]cc(c34)C[C@@H]21,nt,nt,1%[11.4 µM],-13%[13.5 µM],-7%,nt
COc1cc2c(cc1OC)[C@@]13CCN4CC5=CCO[C@H](CC(=O)O)[C@@H]([C@H]1N2)[C@H]5C[C@H]43,nt,nt,4%[11.4 µM],17%[13.5 µM],-11%,nt
O[N+]1=CC=CCC1=S.On1ccccc1=S.[Zn],1,nt,-25%,2.8µM*,?,-5%
SMILES,GLA inh pH 4.5,PNC inhibitor,ALOX12 inhib,ALDH1A1 block,HPGD inh,GLA spleen mod
O=C1NC(=S)N(C2CC2)C(=O)/C1=C/c1ccc2c(c1)CCN2CCCCl,-9,56,-19%,0.89µM*,11µM*,1%
O=P(OCCCl)(OCCCl)OCCCl,nt,nt,0%,28µM*,-11%,1%
O=c1[nH]c(=S)[nH]c(O)c1C(c1ccccn1)c1c(O)[nH]c(=S)[nH]c1=O,-3,nt,nt,?,nt,-1%
CCCCC/C=C\C/C=C\C/C=C\C/C=C\CCCC(=O)NCCO,1,nt,4%[0.00818 µM],10µM*!,-11%,5%
Cc1sc(-n2c(C)cc(C=C3C(=O)NC(=O)NC3=O)c2C)c(C#N)c1C,13,24,0%,0.63µM*,-29%,-7%
CCN1C(=O)/C(=C/c2ccc3c(c2)CCN3CCCCl)C(=O)NC1=S,-1,-99*,-28%,0.2µM*,7.9µM*,-1%
CC(=O)C1CCC2C3CCC4=CC(=O)CC[C@@]4(C)C3CC[C@]12C (some centres not stated),4,nt,-4%,?,-2%,14%
CC1CC(C)CN(CC(=O)c2ccc(OC(F)F)cc2)C1 (configuration not stated),-3,?,2%,1.3µM*,-9%,-14%
CN(C)CCCNc1c2c(nc3ccc(Cl)cc13)CCCC2,nt,nt,0%[11.4 µM],6%[13.5 µM],-4%,nt
Fc1ccc(Cn2nnnc2CN2CCC(n3nnc4cc(C(F)(F)F)ccc43)CC2)cc1,-15,nt,nt,nt,nt,0%
COc1ccc(C(=O)CN2CCCCC2)cc1,-4,nt,nt,?,nt,-4%
CCCCC/C=C\C/C=C\C/C=C\C/C=C\CCCC(=O)NCC(=O)O,0,nt,3%[0.00818 µM],5%,28µM*!,11%
Oc1c(Cl)cccc1Cl,nt,nt,-2%,15%,-14%,-3%
